Reference: the supplement of paper PMC10849652
About 7,900 targets were measured; listed, in parts, are those with a hit and a random draw of the rest. About 0.6% of all pairs of compound and target were hits. Values without a mark were called inactive.

Columns and labels:
Assay in all cases: log2 fold change, soluble protein after heating vs DMSO (PISA); higher = thermal stabilisation; K562 cells, 10 uM, 30 min; active = over 0.2 and 3.5 SD of the protein, either way, in both replicates (recomputed)
[1] = compound: COC1=CC=C(C=C1)CN2C=CC3=C2C=C(C=C3)C(=O)NO
Method in brief: (§1)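 Thermal stability values are relative to control samples and come from duplicates. They are expressed as log2 fold changes. For measurement, K562 cells (2×10^6 cells/mL) received 10 μM compound for 30 min, and aliquots were heated for 3 min over 48°C-58°C, pooled, and extracted at 4°C in PBS with 0.5% NP-40. Soluble protein, the supernatant after 21,000xg for 90 min, was quantified by TMTpro 16plex LC-MS/MS with equalised channel sums.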

[2] = compound: CON(C)C(=O)N1N=C(c2cc(F)ccc2F)S[C@@]1(CCCN)c1ccccc1 [filanesib]
Method in brief: as §1

[3] = compound: CO[C@H]1C[C@@H]2CC[C@@H](C)[C@@](O)(O2)C(=O)C(=O)N2CCCC[C@H]2C(=O)O[C@H]([C@H](C)C[C@@H]2CC[C@H](n3cnnn3)[C@H](OC)C2)CC(=O)[C@H](C)/C=C(\C)[C@@H](O)[C@@H](OC)C(=O)[C@H](C)C[C@H](C)/C=C/C=C/C=C/1C [zotarolimus]
Method in brief: as §1

[4] = compound: COc1cc(C(=O)O)ccc1NC(=O)[C@@H]1N[C@@H](CC(C)(C)C)[C@](C#N)(c2ccc(Cl)cc2F)[C@H]1c1cccc(Cl)c1F [idasanutlin]
Method in brief: as §1

[5] = compound: COc1cc(Nc2ncc3c(n2)-c2ccc(Cl)cc2C(c2c(F)cccc2OC)=NC3)ccc1C(=O)O [alisertib]
Method in brief: as §1

[6] = compound: COc1cc2nc(-c3cc(F)ccc3O)nc(N[C@@H]3CNC[C@H]3C(C)(C)O)c2cc1OC
Method in brief: as §1

[7] = compound: COc1cc2ncnc(Nc3ccc(F)c(Cl)c3)c2cc1OCCCN1CCOCC1 [gefitinib]
Method in brief: as §1

[8] = compound: COc1cccc2cc(-c3nc([C@H]4CC[C@H](C(=O)O)CC4)n4ncnc(N)c34)[nH]c12
Method in brief: as §1

[9] = compound: CS(=O)(=O)CCNCc1ccc(-c2ccc3ncnc(Nc4ccc(OCc5cccc(F)c5)c(Cl)c4)c3c2)o1 [lapatinib]
Method in brief: as §1

[10] = compound: CS(=O)(=O)N1CCN(Cc2cc3nc(-c4cccc5[nH]ncc45)nc(N4CCOCC4)c3s2)CC1 [pictilisib]
Method in brief: as §1

[11] = compound: CS(=O)(=O)c1ccc(-c2cnc(N)c(C(=O)Nc3ccccc3)n2)cc1
Method in brief: as §1

[12] = compound: C[C@@H](Oc1cc(-c2cnn(C3CCNCC3)c2)cnc1N)c1c(Cl)ccc(F)c1Cl [crizotinib]
Method in brief: as §1

[13] = compound: C[C@@H]1COCCN1C2=NC(=NC(=C2)C3(CC3)S(=O)(=O)C)C4=C5C=CNC5=CC=C4
Method in brief: as §1

[14] = compound: C[C@H](C1=CC=C(C=C1)C(=O)NC2=C3C=CNC3=NC=C2)N
Method in brief: as §1

[15] = compound: C[C@H](Nc1ncnc2nc[nH]c12)c1cc2cccc(Cl)c2c(=O)n1-c1ccccc1 [duvelisib]
Method in brief: as §1

[16] = compound: Cc1cc(Nc2cc(CN3CCOCC3)c3nc(C)c(Cc4ccc(Cl)cc4F)n3n2)n[nH]1 [gandotinib]
Method in brief: as §1

[17] = compound: Cc1cc(Nc2cc(N3CCN(C)CC3)nc(Sc3ccc(NC(=O)C4CC4)cc3)n2)n[nH]1 [tozasertib]
Method in brief: as §1

[18] = compound: Cc1cc(SCc2sc(-c3ccc(C(F)(F)F)cc3)nc2C)ccc1OCC(=O)O
Method in brief: as §1

[19] = compound: Cc1ccc(-n2nc(C(C)(C)C)cc2NC(=O)Nc2ccc(OCCN3CCOCC3)c3ccccc23)cc1 [doramapimod]
Method in brief: as §1

[20] = compound: Cc1ccc(C(=O)N(CCCN)[C@@H](c2nc3cc(Cl)ccc3c(=O)n2Cc2ccccc2)C(C)C)cc1 [ispinesib]
Method in brief: as §1

Target: ATIC (UniProt P31939)
- log2 fold change [1]: 0.047
- log2 fold change [2]: -0.039
- log2 fold change [3]: 0.046
- log2 fold change [4]: -0.03
- log2 fold change [5]: -0.092
- log2 fold change [6]: -0.027
- log2 fold change [7]: 0.114
- log2 fold change [8]: -0.008
- log2 fold change [9]: -0.001
- log2 fold change [10]: -0.008
- log2 fold change [11]: 0.108
- log2 fold change [12]: 0.092
- log2 fold change [13]: 0.101
- log2 fold change [14]: -0.083
- log2 fold change [15]: 0.023
- log2 fold change [16]: 0.066
- log2 fold change [17]: 0.018
- log2 fold change [18]: -0.015
- log2 fold change [19]: -0.029
- log2 fold change [20]: 0.096

Target: ACO2 (UniProt Q99798)
Sequence of UniProt Q99798 (Q99798 whole entry, looked up): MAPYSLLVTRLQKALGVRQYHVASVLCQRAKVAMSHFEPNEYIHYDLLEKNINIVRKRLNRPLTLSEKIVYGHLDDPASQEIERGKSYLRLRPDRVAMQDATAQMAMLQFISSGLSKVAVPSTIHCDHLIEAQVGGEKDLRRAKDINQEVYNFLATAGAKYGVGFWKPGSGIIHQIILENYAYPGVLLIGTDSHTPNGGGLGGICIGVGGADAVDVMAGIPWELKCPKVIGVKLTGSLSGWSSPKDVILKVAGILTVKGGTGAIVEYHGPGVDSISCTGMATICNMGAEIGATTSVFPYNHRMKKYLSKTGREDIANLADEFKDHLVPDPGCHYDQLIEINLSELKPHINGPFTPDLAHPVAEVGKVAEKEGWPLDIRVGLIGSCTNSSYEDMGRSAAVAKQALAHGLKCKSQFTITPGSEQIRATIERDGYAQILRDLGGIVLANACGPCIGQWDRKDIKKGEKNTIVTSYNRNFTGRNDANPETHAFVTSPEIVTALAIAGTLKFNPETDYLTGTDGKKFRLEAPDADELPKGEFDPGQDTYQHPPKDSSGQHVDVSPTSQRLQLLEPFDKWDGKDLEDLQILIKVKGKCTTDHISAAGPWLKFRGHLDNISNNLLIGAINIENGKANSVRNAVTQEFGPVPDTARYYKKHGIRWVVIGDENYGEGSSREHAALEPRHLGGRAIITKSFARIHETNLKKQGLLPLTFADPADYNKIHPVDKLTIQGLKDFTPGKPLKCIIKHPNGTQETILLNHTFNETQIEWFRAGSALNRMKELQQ
- log2 fold change [1]: -0.101
- log2 fold change [2]: -0.081
- log2 fold change [3]: 0.015
- log2 fold change [4]: -0.086
- log2 fold change [5]: -0.016
- log2 fold change [6]: 0.036
- log2 fold change [7]: 0.008
- log2 fold change [8]: 0.071
- log2 fold change [9]: -0.018
- log2 fold change [10]: 0.041
- log2 fold change [11]: 0
- log2 fold change [12]: -0.022
- log2 fold change [13]: 0.102
- log2 fold change [14]: -0.085
- log2 fold change [15]: 0.03
- log2 fold change [16]: -0.088
- log2 fold change [17]: -0.024
- log2 fold change [18]: 0.078
- log2 fold change [19]: -0.026
- log2 fold change [20]: 0.041

Target: ARHGAP1 (UniProt Q07960)
Sequence of UniProt Q07960 (Q07960 whole entry, looked up): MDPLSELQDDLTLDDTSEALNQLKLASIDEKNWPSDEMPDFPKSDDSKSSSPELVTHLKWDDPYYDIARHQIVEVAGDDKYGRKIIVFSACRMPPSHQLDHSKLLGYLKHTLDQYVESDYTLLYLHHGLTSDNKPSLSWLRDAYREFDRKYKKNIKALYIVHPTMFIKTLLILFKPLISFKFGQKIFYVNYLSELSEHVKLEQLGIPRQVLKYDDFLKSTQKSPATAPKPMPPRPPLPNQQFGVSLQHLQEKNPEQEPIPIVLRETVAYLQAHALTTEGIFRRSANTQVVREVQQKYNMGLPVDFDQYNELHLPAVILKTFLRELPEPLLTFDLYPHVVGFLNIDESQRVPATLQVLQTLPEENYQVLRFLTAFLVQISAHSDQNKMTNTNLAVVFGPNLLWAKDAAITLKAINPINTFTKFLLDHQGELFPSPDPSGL
- log2 fold change [1]: -0.016
- log2 fold change [2]: 0.084
- log2 fold change [3]: 0.038
- log2 fold change [4]: 0.004
- log2 fold change [5]: -0.011
- log2 fold change [6]: 0.152
- log2 fold change [7]: 0.005
- log2 fold change [8]: -0.036
- log2 fold change [9]: -0.035
- log2 fold change [10]: 0.024
- log2 fold change [11]: 0.011
- log2 fold change [12]: 0.154
- log2 fold change [13]: 0.038
- log2 fold change [14]: -0.003
- log2 fold change [15]: 0.057
- log2 fold change [16]: 0.011
- log2 fold change [17]: 0.046
- log2 fold change [18]: 0
- log2 fold change [19]: -0.039
- log2 fold change [20]: 0.235 (active)

Target: ALDH18A1 (UniProt P54886)
Sequence of UniProt P54886 (P54886 whole entry, looked up): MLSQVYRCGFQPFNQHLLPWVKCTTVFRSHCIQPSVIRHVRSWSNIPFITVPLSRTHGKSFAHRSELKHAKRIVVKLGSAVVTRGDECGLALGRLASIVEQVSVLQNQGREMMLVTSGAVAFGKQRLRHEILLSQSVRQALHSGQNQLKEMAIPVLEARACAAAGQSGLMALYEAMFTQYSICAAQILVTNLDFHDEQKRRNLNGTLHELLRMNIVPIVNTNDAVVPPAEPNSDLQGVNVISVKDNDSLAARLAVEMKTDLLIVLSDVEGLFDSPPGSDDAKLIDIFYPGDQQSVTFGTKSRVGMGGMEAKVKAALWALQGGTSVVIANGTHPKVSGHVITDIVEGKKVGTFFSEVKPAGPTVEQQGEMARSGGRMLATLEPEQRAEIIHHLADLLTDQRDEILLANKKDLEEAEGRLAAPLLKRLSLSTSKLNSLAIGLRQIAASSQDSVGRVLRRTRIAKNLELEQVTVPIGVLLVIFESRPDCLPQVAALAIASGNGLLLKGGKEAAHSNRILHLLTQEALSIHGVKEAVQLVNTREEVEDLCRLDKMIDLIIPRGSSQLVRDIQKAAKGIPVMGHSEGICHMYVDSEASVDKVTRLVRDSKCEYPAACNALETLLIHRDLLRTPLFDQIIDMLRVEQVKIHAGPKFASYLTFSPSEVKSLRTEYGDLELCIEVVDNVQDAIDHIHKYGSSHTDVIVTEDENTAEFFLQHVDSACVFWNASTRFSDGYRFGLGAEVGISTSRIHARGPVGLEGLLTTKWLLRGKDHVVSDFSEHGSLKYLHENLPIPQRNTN
- log2 fold change [1]: -0.024
- log2 fold change [2]: -0.01
- log2 fold change [3]: 0.045
- log2 fold change [4]: -0.233
- log2 fold change [5]: -0.09
- log2 fold change [6]: 0.215
- log2 fold change [7]: -0.18
- log2 fold change [8]: 0.067
- log2 fold change [9]: -0.652 (active)
- log2 fold change [10]: -0.101
- log2 fold change [11]: -0.281
- log2 fold change [12]: 0.08
- log2 fold change [13]: -0.13
- log2 fold change [14]: -0.036
- log2 fold change [15]: -0.255
- log2 fold change [16]: -0.323
- log2 fold change [17]: 0.024
- log2 fold change [18]: 0.032
- log2 fold change [19]: -0.146
- log2 fold change [20]: 0.164

Target: AP2A1 (UniProt O95782)
Sequence of UniProt O95782 (O95782 whole entry, looked up): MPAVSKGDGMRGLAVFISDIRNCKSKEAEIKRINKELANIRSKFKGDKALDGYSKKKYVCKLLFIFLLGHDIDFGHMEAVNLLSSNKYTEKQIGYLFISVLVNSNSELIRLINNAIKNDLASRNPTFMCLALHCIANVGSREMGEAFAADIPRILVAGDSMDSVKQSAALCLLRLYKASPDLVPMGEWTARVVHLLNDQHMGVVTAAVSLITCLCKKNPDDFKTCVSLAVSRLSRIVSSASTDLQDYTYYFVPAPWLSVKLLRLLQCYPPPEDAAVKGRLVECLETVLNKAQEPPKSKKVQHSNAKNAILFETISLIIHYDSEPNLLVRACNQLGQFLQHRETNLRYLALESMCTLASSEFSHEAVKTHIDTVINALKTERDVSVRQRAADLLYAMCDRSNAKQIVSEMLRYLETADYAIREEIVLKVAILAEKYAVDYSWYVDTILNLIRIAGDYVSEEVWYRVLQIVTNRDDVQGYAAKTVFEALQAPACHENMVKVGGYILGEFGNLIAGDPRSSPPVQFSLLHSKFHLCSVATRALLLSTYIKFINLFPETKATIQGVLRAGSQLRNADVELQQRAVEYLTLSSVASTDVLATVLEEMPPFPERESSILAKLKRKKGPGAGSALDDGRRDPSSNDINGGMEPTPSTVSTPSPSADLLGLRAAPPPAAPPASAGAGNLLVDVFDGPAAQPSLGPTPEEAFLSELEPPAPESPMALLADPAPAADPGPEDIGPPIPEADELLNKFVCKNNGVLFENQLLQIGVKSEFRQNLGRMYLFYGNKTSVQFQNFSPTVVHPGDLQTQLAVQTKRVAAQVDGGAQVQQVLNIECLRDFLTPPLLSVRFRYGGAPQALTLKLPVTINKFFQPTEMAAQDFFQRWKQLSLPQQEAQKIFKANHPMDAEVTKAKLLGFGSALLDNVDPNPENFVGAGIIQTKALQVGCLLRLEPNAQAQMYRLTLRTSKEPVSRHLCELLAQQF
- log2 fold change [1]: 0.044
- log2 fold change [2]: 0.045
- log2 fold change [3]: 0.033
- log2 fold change [4]: 0.027
- log2 fold change [5]: -0.041
- log2 fold change [6]: 0.008
- log2 fold change [7]: 0.025
- log2 fold change [8]: 0.005
- log2 fold change [9]: 0.027
- log2 fold change [10]: -0.042
- log2 fold change [11]: -0.011
- log2 fold change [12]: -0.127
- log2 fold change [13]: -0.006
- log2 fold change [14]: -0.237 (active)
- log2 fold change [15]: -0.015
- log2 fold change [16]: 0.01
- log2 fold change [17]: -0.126
- log2 fold change [18]: 0.02
- log2 fold change [19]: 0.039
- log2 fold change [20]: 0.081

Target: ATP12A isoform 2 (UniProt P54707)
Sequence of UniProt P54707 (P54707 whole entry, looked up): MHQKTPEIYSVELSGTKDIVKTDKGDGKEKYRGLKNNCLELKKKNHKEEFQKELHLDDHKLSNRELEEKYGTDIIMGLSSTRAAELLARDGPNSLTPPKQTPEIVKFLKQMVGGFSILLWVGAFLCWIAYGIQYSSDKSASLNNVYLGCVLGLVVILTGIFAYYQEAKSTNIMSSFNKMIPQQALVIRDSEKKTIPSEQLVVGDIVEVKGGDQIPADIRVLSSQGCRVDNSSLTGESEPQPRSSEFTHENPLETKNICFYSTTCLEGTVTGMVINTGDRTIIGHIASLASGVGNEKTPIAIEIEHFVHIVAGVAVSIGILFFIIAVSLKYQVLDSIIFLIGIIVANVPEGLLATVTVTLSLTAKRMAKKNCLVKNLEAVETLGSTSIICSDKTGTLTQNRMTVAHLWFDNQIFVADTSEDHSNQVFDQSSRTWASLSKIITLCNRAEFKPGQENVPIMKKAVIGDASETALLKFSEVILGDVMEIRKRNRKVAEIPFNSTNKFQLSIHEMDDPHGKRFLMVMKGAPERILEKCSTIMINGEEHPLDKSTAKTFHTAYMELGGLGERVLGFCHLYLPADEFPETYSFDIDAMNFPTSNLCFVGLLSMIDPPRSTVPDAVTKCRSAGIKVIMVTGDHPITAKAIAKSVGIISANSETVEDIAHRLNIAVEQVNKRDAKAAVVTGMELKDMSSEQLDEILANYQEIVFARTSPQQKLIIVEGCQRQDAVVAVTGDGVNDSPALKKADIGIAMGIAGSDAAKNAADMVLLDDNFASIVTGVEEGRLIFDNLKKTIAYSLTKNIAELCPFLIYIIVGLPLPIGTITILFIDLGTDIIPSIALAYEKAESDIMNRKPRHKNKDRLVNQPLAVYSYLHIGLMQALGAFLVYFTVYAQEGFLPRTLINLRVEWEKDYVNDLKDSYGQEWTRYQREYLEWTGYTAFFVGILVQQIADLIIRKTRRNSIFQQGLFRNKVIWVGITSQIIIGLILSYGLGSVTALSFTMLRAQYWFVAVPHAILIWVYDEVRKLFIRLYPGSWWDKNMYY
- log2 fold change [1]: -0.034
- log2 fold change [2]: -0.015
- log2 fold change [3]: -0.015
- log2 fold change [4]: 0.016
- log2 fold change [5]: -0.008
- log2 fold change [6]: 0.071
- log2 fold change [7]: 0.032
- log2 fold change [8]: 0.043
- log2 fold change [9]: -0.074
- log2 fold change [10]: 0.1
- log2 fold change [11]: 0.02
- log2 fold change [12]: 0.162
- log2 fold change [13]: 0.138
- log2 fold change [14]: -0.087
- log2 fold change [15]: 0.067
- log2 fold change [16]: -0.047
- log2 fold change [17]: -0.027
- log2 fold change [18]: -0.056
- log2 fold change [19]: -0.004
- log2 fold change [20]: 0.137

Target: ARFGAP1 (UniProt Q8N6T3)
Sequence of UniProt Q8N6T3 (Q8N6T3 whole entry, looked up): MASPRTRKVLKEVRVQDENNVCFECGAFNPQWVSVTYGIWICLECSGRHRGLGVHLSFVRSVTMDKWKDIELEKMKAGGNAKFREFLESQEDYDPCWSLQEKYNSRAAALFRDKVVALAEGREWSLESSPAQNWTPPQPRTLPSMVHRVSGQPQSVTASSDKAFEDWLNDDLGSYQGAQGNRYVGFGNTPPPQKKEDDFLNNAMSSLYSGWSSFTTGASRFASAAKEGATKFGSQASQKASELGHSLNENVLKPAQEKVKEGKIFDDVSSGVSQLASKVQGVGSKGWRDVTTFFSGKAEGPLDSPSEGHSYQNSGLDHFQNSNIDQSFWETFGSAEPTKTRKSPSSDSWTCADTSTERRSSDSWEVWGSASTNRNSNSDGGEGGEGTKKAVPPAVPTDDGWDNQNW
- log2 fold change [1]: 0.03
- log2 fold change [2]: 0.034
- log2 fold change [3]: 0.047
- log2 fold change [4]: 0.028
- log2 fold change [5]: 0.047
- log2 fold change [6]: 0
- log2 fold change [7]: -0.022
- log2 fold change [8]: -0.015
- log2 fold change [9]: -0.038
- log2 fold change [10]: -0.007
- log2 fold change [11]: 0.009
- log2 fold change [12]: 0.094
- log2 fold change [13]: 0.048
- log2 fold change [14]: -0.016
- log2 fold change [15]: -0.011
- log2 fold change [16]: -0.038
- log2 fold change [17]: 0.138
- log2 fold change [18]: 0.047
- log2 fold change [19]: -0.13
- log2 fold change [20]: 0.008

Target: ATP5ME (UniProt P56385)
Sequence of UniProt P56385 (P56385 whole entry, looked up): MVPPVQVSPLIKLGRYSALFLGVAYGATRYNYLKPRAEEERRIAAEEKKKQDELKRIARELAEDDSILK
- log2 fold change [1]: -0.023
- log2 fold change [2]: -0.053
- log2 fold change [3]: 0.002
- log2 fold change [4]: -0.024
- log2 fold change [5]: -0.027
- log2 fold change [6]: -0.04
- log2 fold change [7]: 0.021
- log2 fold change [8]: 0.063
- log2 fold change [9]: -0.001
- log2 fold change [10]: 0.019
- log2 fold change [11]: -0.016
- log2 fold change [12]: 0.101
- log2 fold change [13]: 0.102
- log2 fold change [14]: -0.046
- log2 fold change [15]: 0
- log2 fold change [16]: 0.001
- log2 fold change [17]: 0.008
- log2 fold change [18]: -0.016
- log2 fold change [19]: 0.033
- log2 fold change [20]: 0.078

Target: B4GALNT1 (UniProt Q00973)
Sequence of UniProt Q00973 (Q00973 whole entry, looked up): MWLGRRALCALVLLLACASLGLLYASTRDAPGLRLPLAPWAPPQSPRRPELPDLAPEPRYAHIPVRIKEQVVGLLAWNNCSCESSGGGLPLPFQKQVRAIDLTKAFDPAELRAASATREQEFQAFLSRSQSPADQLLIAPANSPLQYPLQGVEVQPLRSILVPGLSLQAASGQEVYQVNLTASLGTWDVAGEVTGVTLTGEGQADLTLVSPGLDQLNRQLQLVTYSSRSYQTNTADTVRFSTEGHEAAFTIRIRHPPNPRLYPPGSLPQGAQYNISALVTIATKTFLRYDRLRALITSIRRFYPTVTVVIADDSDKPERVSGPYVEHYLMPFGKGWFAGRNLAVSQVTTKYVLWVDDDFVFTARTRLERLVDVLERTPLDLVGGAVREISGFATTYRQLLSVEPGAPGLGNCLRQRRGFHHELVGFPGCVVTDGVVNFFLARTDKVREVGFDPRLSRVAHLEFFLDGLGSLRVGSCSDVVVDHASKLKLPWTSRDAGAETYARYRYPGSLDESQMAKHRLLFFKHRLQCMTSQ
- log2 fold change [1]: 0.023
- log2 fold change [2]: 0.092
- log2 fold change [3]: 0.081
- log2 fold change [4]: 0.093
- log2 fold change [5]: -0.063
- log2 fold change [6]: -0.045
- log2 fold change [7]: 0.119
- log2 fold change [8]: 0.112
- log2 fold change [9]: 0.097
- log2 fold change [10]: -0.045
- log2 fold change [11]: 0.198
- log2 fold change [12]: 0.014
- log2 fold change [13]: -0.003
- log2 fold change [14]: -0.019
- log2 fold change [15]: 0.06
- log2 fold change [16]: -0.077
- log2 fold change [17]: -0.003
- log2 fold change [18]: 0.12
- log2 fold change [19]: 0.065
- log2 fold change [20]: -0.077
